Assay [1] can be described thus: viability loss with induced miR-34 in A549 – imaging, A549 dox-inducible miR-34, nuclei and caspase counts, primary screen (AID 1347080). Particulars: A549 miR-34 inducible, Hoechst nuclei count, 48 h.
The target of assay [2] is NAD(+) hydrolase SARM1 (Homo sapiens) (UniProt Q6SZW1). The experiment in a line: blocking NAD cleavage by SARM1 SAM-TIR – cell lysate, NAD-Glo luminescence (AID 1508614;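 active means compound whose remaining NAD level is above about 45 nM, limit read from the data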). Particulars: SAM-TIR HEK293T lysate NADase, at 1 µM, stronger effect = higher value.
Chain of NAD(+) hydrolase SARM1 (Homo sapiens) (Q6SZW1 whole entry, looked up): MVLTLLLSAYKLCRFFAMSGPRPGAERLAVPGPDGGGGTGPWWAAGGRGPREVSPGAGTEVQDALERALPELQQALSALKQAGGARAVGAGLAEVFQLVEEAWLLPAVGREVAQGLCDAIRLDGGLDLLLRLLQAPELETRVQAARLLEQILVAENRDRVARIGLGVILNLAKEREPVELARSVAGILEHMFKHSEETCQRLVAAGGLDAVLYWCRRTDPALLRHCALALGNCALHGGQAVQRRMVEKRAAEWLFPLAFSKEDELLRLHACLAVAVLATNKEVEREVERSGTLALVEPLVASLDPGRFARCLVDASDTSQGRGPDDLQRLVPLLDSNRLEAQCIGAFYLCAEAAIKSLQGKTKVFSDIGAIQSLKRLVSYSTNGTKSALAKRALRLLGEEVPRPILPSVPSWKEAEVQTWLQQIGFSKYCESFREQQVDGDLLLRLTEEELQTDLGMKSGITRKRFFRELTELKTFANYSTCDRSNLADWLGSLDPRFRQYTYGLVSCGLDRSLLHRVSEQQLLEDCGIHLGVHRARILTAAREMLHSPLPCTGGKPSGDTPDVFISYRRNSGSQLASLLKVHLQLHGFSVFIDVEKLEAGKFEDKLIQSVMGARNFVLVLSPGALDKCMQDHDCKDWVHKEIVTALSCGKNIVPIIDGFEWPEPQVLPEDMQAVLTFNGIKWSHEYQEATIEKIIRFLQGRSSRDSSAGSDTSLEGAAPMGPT
A short description of assay [3]: liver-stage malaria parasite load reduction – cell-based, known kinase inhibitor set, luminescence, hepatoma host viability (AID 624392; call rule not given here;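 further: infected cells incubated roughly two days before readout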). Particulars: Plasmodium liver stage in hepatoma cells, luciferase luminescence, concentration not given here; liver cell % of control: measured here: host liver cell viability; parasite % of control: stronger effect = lower value.
Assay [4] can be described thus: MELAS cybrid and Rieske KO viability enhancers – cell-based, MELAS cybrids, Rieske KO mouse fibroblasts, CellTiter-Glo, primary screen (AID 1508586;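 active means mean z-score across replicates of 1.96 or higher in either the MELAS or the Rieske mutant cell line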;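 further: z relative to plate mean and SD of compound and empty wells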). Particulars: low glucose.
The test system of assay [5] is Hepatitis C virus NS3 helicase. In words: blockers of NS3h binding to ssDNA – biochemical, fluorescence polarization, LOPAC1280 library, primary screen (AID 687035; in the data active means inhibition above about 37%). Particulars: Purified HCV NS3 helicase, Cy5-dT15 ssDNA binding fluorescence polarization; stronger effect = higher value; concentration not given here. In general terms: Fluorescence polarisation rises when a labelled molecule tumbles more slowly, as on binding a larger partner.

A short description of assay [6]: compounds altering Cy5-DNA-NS3h complex signal – biochemical, LOPAC1280, artefact control for HCV NS3 helicase inhibitor project (AID 687037; call rule not given here). Particulars: Cy5-DNA-NS3h complex fluorescence interference counterscreen. A general note: Counterscreens check selectivity or assay interference.
Assay [7] can be described thus: P. berghei load reduction in hepatocytes – cell-based, HepG2, luciferase luminescence, HepG2 viability, primary screen (AID 624349; in the data active means parasite load remaining mostly below about 12%, no sharp cut-off; inactive means mostly above about 10%;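 further: 100% = mean of DMSO negative control wells on the same plate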). Particulars: P. berghei liver stage in HepG2, luciferase luminescence, concentration not given here; parasite load remaining: stronger effect = lower value; viability: measured here: HepG2 viability without parasites.
Assay [8] addresses ATP-dependent translocase ABCB1 (Homo sapiens) (UniProt P08183). In words: P-glycoprotein substrate transport blockade – cell-based (AID 377; in the data active means fluorescence slope change above about 50%). Particulars: MDR1-expressing cells, fluorescent substrate accumulation slope; stronger effect = higher value; concentration not given here.
For assay [9], the target named is Mitogen-activated protein kinase 7 (Homo sapiens) (UniProt Q13164). In words: Gal4-ERK5 driven luciferase induction – cell-based, HTS, primary screen (AID 1508626;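 active means luciferase signal above three times the same-plate solvent-only control wells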;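 further: luciferase driven by Gal4-ERK5 fusion binding five Gal4 sites before minimal TATA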). Particulars: HeLa Gal4-ERK5 transactivation, 18 h, at 5 µM, stronger effect = higher value.
Chain of Mitogen-activated protein kinase 7 (Homo sapiens) (Q13164 whole entry, looked up, the tested form may be a part): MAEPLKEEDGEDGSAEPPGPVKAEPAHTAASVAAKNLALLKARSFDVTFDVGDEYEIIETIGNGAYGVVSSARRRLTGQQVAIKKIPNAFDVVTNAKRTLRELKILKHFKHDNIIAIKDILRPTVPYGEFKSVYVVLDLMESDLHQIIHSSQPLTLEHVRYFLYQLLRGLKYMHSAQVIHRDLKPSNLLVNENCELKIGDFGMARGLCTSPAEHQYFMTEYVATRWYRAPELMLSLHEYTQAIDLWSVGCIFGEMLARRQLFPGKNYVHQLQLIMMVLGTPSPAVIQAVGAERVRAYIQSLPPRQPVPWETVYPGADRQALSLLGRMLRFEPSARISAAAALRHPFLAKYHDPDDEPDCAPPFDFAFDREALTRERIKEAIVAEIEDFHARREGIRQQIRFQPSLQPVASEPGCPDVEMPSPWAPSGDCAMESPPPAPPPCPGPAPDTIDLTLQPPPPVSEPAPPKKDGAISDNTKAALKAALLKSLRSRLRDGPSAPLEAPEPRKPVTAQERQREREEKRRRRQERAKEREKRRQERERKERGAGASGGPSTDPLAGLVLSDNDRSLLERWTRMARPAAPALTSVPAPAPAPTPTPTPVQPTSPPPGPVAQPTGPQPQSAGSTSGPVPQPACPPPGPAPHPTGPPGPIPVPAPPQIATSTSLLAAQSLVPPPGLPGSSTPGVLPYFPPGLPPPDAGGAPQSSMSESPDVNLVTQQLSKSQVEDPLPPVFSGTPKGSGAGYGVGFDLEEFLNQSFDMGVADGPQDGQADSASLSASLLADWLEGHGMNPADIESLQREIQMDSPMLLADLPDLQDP
Assay [10] is described as follows: blockers of polyQ-driven CASP3 activation – cell-based (AID 1583). Particulars: polyglutamine-induced caspase-3 activation, cell assay; stronger effect = higher value;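 tested at 10 µM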.
A short description of assay [11]: yeast 75Q aggregation reduction – 75Q-TubU reporter (AID 1593). Particulars: Yeast 75Q polyglutamine aggregation reporter.
Assay [12] in a line: restoration of touch response, mutant HTT neurons – whole organism, C. elegans mechanosensory neurons, N-terminal huntingtin (AID 1599). Particulars: C. elegans polyQ-huntingtin mechanosensory neurons, stronger effect = higher value.
A short description of assay [13]: blockers of cytochrome c efflux from mitochondria – biochemical, purified mitochondria (AID 1603).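 Further: mouse liver mitochondria challenged with calcium chloride; signal normalized to the plate average as 100%.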 Particulars: stronger effect = lower value.
Assay [14] can be described thus: polyglutamine aggregate formation blockers (AID 1604). Particulars: polyglutamine-induced protein aggregation inhibition assay; stronger effect = higher value; tested at 2.5 µM.
Assay [15] can be described thus: glutamate transport activators, MN-1 cells, MN-1 cell line (AID 1612).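 Further: tested at 1 µM final; 0% = mean of DMSO vehicle wells on each plate; positive means more glutamate uptake than control and negative means less.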 Particulars: MN-1 motor neuron cells, stronger effect = higher value.
The nature of assay [16]: GFP-Q80 aggregate reduction, neuronal-like cells, cell-based, NGF-treated PC12, GFPQ80 (AID 1614).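 Further: lower means fewer inclusions and 0 means no inclusions at all.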 Particulars: PC12 NGF-treated GFP-polyQ80 inclusion reduction.
Assay [17] is described as follows: 75Q-TubH aggregate inhibition, S. cerevisiae, yeast (AID 1616). Particulars: S. cerevisiae 75Q-TubH polyglutamine aggregation suppression; stronger effect = higher value.
[18] abbreviates: stronger effect = lower value, cell number ratio, induced over uninduced.
Where [19] appears, read: measured here: relative caspase fold change +Dox/-Dox.
The mark [20] stands for this setting: measured here: total cells with miR-34 induction, stronger effect = lower value.
Where [21] appears, read: measured here: total cells without miR-34 induction.
Setting [22] is: MELAS cybrid survival, CellTiter-Glo 48 h, stronger effect = higher value.
Where [23] appears, read: Rieske KO mouse fibroblast survival, CellTiter-Glo 72 h.

As usually defined, the inhibition is how much of the control response was suppressed. The viability is a read-out of living cells in per cent, often relative to untreated cells.

Values joined by “and” are separate entries in the source; they are usually repeats but may differ in a detail not shown here. Identical values can stand only once. Results filed as inconclusive are left out. For part of these data: Measured potencies and affinities stand elsewhere. Active and inactive are the calls of the source.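 How the source made its calls, unless noted: active means compounds whose cell count with miR-34 switched on is under 0.7 times the count with it off; inactive means the rest.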

Chain of ATP-dependent translocase ABCB1 (Homo sapiens) (P08183 whole entry, looked up, the tested form may be a part): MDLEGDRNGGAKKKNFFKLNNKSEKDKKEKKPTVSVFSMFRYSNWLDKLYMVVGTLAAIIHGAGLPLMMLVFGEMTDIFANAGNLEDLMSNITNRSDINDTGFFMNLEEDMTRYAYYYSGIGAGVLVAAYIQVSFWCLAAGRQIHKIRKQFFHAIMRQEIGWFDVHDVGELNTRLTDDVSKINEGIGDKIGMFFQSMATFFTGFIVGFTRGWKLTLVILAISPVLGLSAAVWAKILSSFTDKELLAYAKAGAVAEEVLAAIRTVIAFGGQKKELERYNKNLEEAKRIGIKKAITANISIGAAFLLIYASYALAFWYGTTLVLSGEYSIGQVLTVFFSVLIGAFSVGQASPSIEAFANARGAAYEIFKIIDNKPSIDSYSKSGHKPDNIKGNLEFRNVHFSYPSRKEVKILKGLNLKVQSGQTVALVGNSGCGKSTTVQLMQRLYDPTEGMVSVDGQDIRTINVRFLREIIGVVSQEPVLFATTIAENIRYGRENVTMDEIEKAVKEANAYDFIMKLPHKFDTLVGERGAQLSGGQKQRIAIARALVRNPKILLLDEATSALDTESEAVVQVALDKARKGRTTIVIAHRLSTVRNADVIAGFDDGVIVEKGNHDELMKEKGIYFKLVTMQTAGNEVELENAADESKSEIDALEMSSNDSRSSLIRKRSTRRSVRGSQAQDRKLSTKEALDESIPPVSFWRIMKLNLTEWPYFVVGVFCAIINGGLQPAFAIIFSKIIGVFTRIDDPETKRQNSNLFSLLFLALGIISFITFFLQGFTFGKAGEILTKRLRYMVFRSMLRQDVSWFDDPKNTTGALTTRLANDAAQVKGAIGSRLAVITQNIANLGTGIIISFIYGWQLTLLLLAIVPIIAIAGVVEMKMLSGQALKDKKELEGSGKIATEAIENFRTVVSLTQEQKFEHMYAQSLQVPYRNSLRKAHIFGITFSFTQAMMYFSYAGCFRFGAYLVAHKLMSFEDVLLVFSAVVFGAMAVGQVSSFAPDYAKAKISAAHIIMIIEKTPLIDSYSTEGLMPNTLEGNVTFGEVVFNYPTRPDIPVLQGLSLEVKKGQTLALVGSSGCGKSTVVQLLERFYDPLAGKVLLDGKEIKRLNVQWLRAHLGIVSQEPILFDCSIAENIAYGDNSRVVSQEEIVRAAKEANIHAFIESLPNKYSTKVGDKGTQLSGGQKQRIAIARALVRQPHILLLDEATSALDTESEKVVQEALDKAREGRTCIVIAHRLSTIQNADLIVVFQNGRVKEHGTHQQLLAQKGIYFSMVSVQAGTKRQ

`C[C@H](Cn1cnc2c(N)ncnc21)OCP(=O)(O)O`: the fold change in assay [1] (setting [18]) is 0.942 (inactive); in assay [1] (setting [19]), 0.901. Moreover, the cell count was 9100 in assay [1] (setting [20]) and 9660 in [1] (setting [21]). In [2], the remaining NAD is 10 nM (inactive).

As for `O=C1NC(=O)C(=Cc2cccc(C(F)(F)F)c2)S1`, the liver cell % of control in [3] was 81.5% and 80.8% and 97.3%. Besides, the parasite % of control in assay [3] was 0.631% (inactive) and 2.17% (inactive) and 7.31% (inactive). Moreover, the fold change in assay [1] (setting [18]) was 0.809 (inactive); in assay [1] (setting [19]) it was 0.469. Moreover, the cell count in [1] (setting [20]) was determined as 7740; in assay [1] (setting [21]), 9570. The figures for the z-score in assay [4] (setting [22]) and in assay [4] (setting [23]) were -0.352 (inactive) and 0.482, respectively.

Turning to `CCc1c(C(=O)NCCc2ccc(N3CCCCC3)cc2)[nH]c2ccc(Cl)cc12`, the inhibition in [5] is 0% (inactive). For the same compound, the fluorescence ratio (interference) in [6] is 1 (inactive). Also, the fold change in [1] (setting [18]) was 0.939 (inactive); in [1] (setting [19]), 0.558. The cell count in assay [1] (setting [20]) came to 7490; in assay [1] (setting [21]) it was 7980. Further, the values for the z-score in assay [4] (setting [22]) and in assay [4] (setting [23]) were 0.376 (inactive) and -0.206, respectively.

In the case of `CC[C@@]1([C@@H]2O[C@@H]([C@H]3O[C@@](O)(CO)[C@H](C)C[C@@H]3C)C[C@@H]2C)CC[C@H]([C@]2(C)CC[C@]3(C[C@H](O)[C@@H](C)[C@@H]([C@@H](C)[C@@H](OC)[C@H](C)C(=O)O)O3)O2)O1` (stereo in doubt), the parasite load remaining in assay [7] was -0.09% (active). Moreover, in [7], the viability stood at 93.8%. Moreover, the fold change is 0.901 (inactive) in assay [1] (setting [18]) and 1.01 in assay [1] (setting [19]). Also, the cell count came out at 2780 in [1] (setting [20]) and 3090 in assay [1] (setting [21]). Besides, the z-score is -2.78 (inactive) in [4] (setting [22]) and -1.77 in assay [4] (setting [23]).

Consider `CON=C1C[C@]2(C[C@@H]3C[C@@H](C/C=C(\C)C[C@@H](C)/C=C/C=C4\CO[C@@H]5[C@H](O)C(C)=C[C@@H](C(=O)O3)[C@]45O)O2)O[C@H](/C(C)=C/C(C)C)[C@H]1C`, for which the fold change is 1 (inactive) in [1] (setting [18]) and 0.955 in assay [1] (setting [19]). For the same compound, the cell count in [1] (setting [20]) and in assay [1] (setting [21]) was 3250 each time. In addition, the remaining NAD in assay [2] was 10 nM (inactive).

In the case of `COc1ccc(-c2ccc3c(N4CCOCC4)nc(N4CC(C)OC(C)C4)nc3n2)cc1CO` (stereo unspecified), in assay [3], the liver cell % of control was 228% and 225% and 144%. Besides, the parasite % of control in assay [3] was 168% (inactive) and 180% (inactive) and 510% (inactive). The fold change was 1.04 (inactive) in [1] (setting [18]) and 0.95 in [1] (setting [19]). Further, the cell count came to 2720 in assay [1] (setting [20]) and 2620 in assay [1] (setting [21]). Also, the z-score in [4] (setting [22]) was 3.15 (active); in assay [4] (setting [23]), -0.466.

As for `C=C1CC[C@H](O)C/C1=C/C=C1\CCC[C@]2(C)[C@@H]([C@H](C)CCCC(C)C)CC[C@@H]12`, the fluorescence slope change in assay [8] is 59.6% (active). Further, the parasite load remaining in [7] was 130% (inactive). For the same compound, in assay [7], the viability came to 106%. For the same compound, the fold change in [1] (setting [18]) is 0.889 (inactive); in assay [1] (setting [19]), 1.52. For the same compound, the cell count is 8940 in [1] (setting [20]) and 10100 in [1] (setting [21]). Also, in assay [2], the remaining NAD is 10 nM (inactive). Moreover, the luciferase signal in assay [9] was 48 AU (inactive).

Take `CC[C@]12CCCN3CCc4c(n(c5ccccc45)[C@](O)(C(=O)OC)C1)[C@@H]32`: the fluorescence slope change in assay [8] was 15.4% (inactive). The same compound came in with an inhibition in assay [10] of 18.7%. The compound also registered a score in [11] of 1.6. This compound also had a rescue above control in assay [12] of 4.14. The cytochrome c release ratio in assay [13] worked out at 1.05. For the same compound, the inhibition of aggregation in assay [14] is 27%. Besides, in assay [15], the glutamate uptake change was -2.93%. In [16], the inclusion score came out at 2.5. In assay [17], this compound came in with an aggregation suppression score of 1.32. Moreover, in [7], the parasite load remaining is 112% (inactive) and 81.9% (inactive) and 58.4% (inactive). Further, the viability in [7] is 102% and 72.1% and 74.9%. Moreover, the values for the fold change in assay [1] (setting [18]) and in assay [1] (setting [19]) were 0.786 (inactive) and 1.26, respectively. Besides, the cell count in [1] (setting [20]) amounted to 7940; in [1] (setting [21]), 10100.

The values are drawn from PubChem BioAssay.
